Screens as filed in PubChem.
An excerpt weighted towards active compounds, which were near 3.1% of everything screened.
VDR inh = blocks the human vitamin D receptor; AID 504847; VDR-SRC2-3 peptide fluorescence polarization, 2 h; Potency, µM, for inactives: max response, negative = inhibition, most hits filed as inhibitors; 0.93% of 400,000 active; P11473; note: potency is the fitted concentration of half-maximal effect; % is set by controls: 0 for no effect and ±100 for the full control effect
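Signal is fluorescence polarization, reporting how far test compounds block the interaction of VDR with the SRC2-3 coregulator peptide after a 2 h room-temperature incubation.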
Vif-APOBEC3G blk = Vif-A3G binding inhibition; 0.076% of 410,000 active; Potency, µM (series often up to 46.1 µM), for the others: top-dose activity, negative = active, hits mostly inhibitors; HeLa A3G-eYFP + Vif (tagged APOBEC3G with the HIV-1 protein that degrades it), YFP fluorescence, overnight; Q9HC16; AID 602310; note: potency is the fitted concentration of half-maximal effect; % is set by controls: 0 for no effect and ±100 for the full control effect; nearly all actives have a fitted effect of over 60% in size
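HeLa cells stably expressing Vif and C-terminally eYFP-tagged A3G, seeded overnight at 37 deg C, then exposed to compound by pintool overnight at 37 deg C. Rise in yellow fluorescence (Ex 488/Em 500-530, Acumen) marks blocked Vif-driven A3G degradation.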
PLK1 PBD block = blocks phosphopeptide binding to human PLK1 polo-box domain; P53350; Plk1 PBD binding of FITC phosphopeptide, fluorescence polarization; Potency, µM, for inactives: max response, negative = inhibition, actives largely listed as inhibitors; 2.8% of 360,000 active; note: potency is the fitted concentration of half-maximal effect; series mostly up to about 57 µM; % is set by controls: 0 for no effect and ±100 for the full control effect; nearly all actives have a fitted effect of over 65% in size
Vif-A3F inh = Vif-A3F binding inhibition. HeLa A3F-eYFP + Vif (tagged APOBEC3F with the HIV-1 protein that degrades it), YFP fluorescence increase. Potency, µM (highest dose often 46.1 µM), for the others: at the top dose activity, negative = active. 0.2% of 390,000 active. AID 602313; note: potency is the fitted concentration of half-maximal effect; % of control where 0% means no effect; nearly all actives have a fitted effect of over 65% in size
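Fluorescence increase (Ex 488/Em 500-530) after overnight compound treatment at 37 deg C flags inhibition of Vif-driven A3F-eYFP loss in stable HeLa A3F-eYFP/Vif cells seeded overnight beforehand.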
TSHR antagonist = human thyrotropin receptor antagonism; TSHR-expressing cells, TSH-stimulated cAMP HTRF, 2 h; hits give low values; activity change, negative = inhibition, % at 11.5 µM; 0.2% of 330,000 active;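 active = activity change below a set negative limit, meaning inhibition stronger than a set level, cut at about -70% in these data; inconclusive = activity change between two set negative limits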; note: % is set by controls: 0 for no effect and ±100 for the full control effect
Target sequence (P16473 whole entry, looked up): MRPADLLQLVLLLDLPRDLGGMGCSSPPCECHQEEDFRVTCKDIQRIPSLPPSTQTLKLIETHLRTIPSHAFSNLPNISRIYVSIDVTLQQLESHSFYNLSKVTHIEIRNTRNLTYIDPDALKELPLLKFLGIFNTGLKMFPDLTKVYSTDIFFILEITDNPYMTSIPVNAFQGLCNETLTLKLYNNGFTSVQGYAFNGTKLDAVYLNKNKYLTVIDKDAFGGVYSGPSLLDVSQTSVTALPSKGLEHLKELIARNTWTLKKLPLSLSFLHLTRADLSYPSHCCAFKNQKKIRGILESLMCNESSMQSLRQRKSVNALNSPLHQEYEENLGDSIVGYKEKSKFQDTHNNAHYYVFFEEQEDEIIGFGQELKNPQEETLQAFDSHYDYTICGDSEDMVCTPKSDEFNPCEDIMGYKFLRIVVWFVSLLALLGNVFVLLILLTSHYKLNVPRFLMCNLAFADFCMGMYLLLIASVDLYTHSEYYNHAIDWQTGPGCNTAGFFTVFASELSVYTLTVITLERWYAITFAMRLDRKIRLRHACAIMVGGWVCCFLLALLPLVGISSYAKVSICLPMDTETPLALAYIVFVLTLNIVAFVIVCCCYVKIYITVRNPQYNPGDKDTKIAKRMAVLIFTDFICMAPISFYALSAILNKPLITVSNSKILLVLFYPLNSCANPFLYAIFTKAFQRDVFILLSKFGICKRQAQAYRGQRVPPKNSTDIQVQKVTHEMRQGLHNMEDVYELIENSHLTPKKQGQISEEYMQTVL
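TSHR-expressing cells were treated with compounds, then stimulated with TSH at EC80 (4nM final) for 2 hours at 37 deg C. Cellular cAMP was measured by HTRF competition between lysate cAMP and cAMP-d2 for a cryptate-labelled anti-cAMP antibody.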
The depositor's hits bear a star; u = inconclusive; x = no result given. Unless noted, calls come from the whole dose curve; as a rule, active = well fitted curve in the direction sought with a large enough effect; inconclusive = small, poorly fitted or top-dose-only effect, or another doubt; inactive = no such curve, though single readings can be large; an effect the other way counts as inactive or inconclusive.

SMILES	VDR inh	Vif-APOBEC3G blk	PLK1 PBD block	Vif-A3F inh	TSHR antagonist
C=CCc1cc(C=C2C(=O)N(C)C(=O)N(C)C2=O)cc(OCC)c1OCc1ccccc1	u	-12%	7.5µM*	-19%	-10
COc1cc(/C=C2\C(=O)NC(=O)N(c3ccc(C)cc3)C2=O)cc(OC)c1O	-28%	-4%	u	-10%	-11
COC(=O)C1=C(c2ccc(F)cc2OCc2ccccc2)C[C@@H]2CC[C@H]1N2C(=O)NCc1ccccc1	14%	-5%	-15%	-9%	2
NCCCC[C@H](NC(=O)[C@H](Cc1ccccc1)NC(=O)[C@H](CCCN=C(N)N)NC(=O)[C@@H](N)Cc1ccc(O)cc1)C(N)=O	11%	x	x	x	x
O=c1[nH]c(=O)n(-c2ccc(F)cc2)c(O)c1/C=C1\C=Nc2ccccc21	17%	-20%	57%	u	-11
CCN(CC)P(=S)(c1c(C)nc2ccccn12)c1c(C)nc2ccccn12	u	-22%	5.3µM*	1%	-1
CCOC(=O)[C@]12Cc3cc(Cl)ccc3[C@H]1N(C1CCCCC1)C(=O)c1ccccc12	x	x	1.9µM*	x	x
CC(=O)[C@H]1CCC2C3CC[C@H]4C[C@@H](O)CC[C@]4(C)C3CC[C@@]21C (some centres not stated)	-7%	-2%	2%	u	-10
C=CCN1CC[C@@]23c4c5ccc(O)c4O[C@H]2/C(=N\N=C2/CC[C@@]4(O)[C@H]6Cc7ccc(O)c8c7[C@@]4(CCN6CC=C)[C@@H]2O8)CC[C@]3(O)[C@@H]1C5	-6%	x	x	x	x
O=C(NCc1ccccc1)Oc1cccc(Cl)c1	3%	0%	8.4µM*	0%	-6
CC(C)c1cc2c(c(O)c1O)[C@]1(C(=O)O)CCCC(C)(C)C1CC2 (some centres not stated)	45µM*	x	x	x	x
Nc1ccc(Sc2ccc(N)cc2)cc1	5%	-2%	3%	2%	x
CCOP(=S)(OCC)O/N=C(\C#N)c1ccccc1Cl	22µM*	x	x	x	x
CCn1c(=O)oc2cc(NC(=O)CCl)ccc21	-14%	u	-9%	5%	-1
COc1cccc2c1C13CC[N+]4(CC5CC5)CO[C@]1(CCC(=O)C3)C4C2	10%	x	x	x	x
CN[C@@H](Cc1c[nH]c2ccccc12)C(=O)O	-2%	x	x	x	x
C=C1C(=O)OC2CC3(C)OC3CCC(C)=CC(OC(C)=O)C12 (configuration not stated)	71µM*	u	-27%	-6%	x
COc1cc(C=C2C(=O)NC(=O)NC2=O)ccc1O	-19%	-5%	21µM*	-2%	-9
O=C(NCc1nnc(SCC(=O)N2CCN(c3ccccc3)CC2)o1)c1ccco1	-14%	-1%	27µM*	0%	4
COc1ccc(C(C)=O)cc1Cc1c(O)[nH]c(=S)[nH]c1=O	u	-1%	u	-14%	-6
O=C1CCC[C@H]2[C@H]3CCCN4CCCC(=CN12)[C@@H]34	-6%	x	x	x	x
C=C(C)[C@]12C[C@@H](C)[C@@]34OC(Cc5ccccc5)(O[C@@H]1[C@@H]3C=C(COC(=O)Cc1cc(I)c(O)c(OC)c1)C[C@]1(O)C(=O)C(C)=C[C@@H]41)O2	0%	x	x	x	x
CC(C)=CCOc1c2occc2cc2ccc(=O)oc12	u	0%	27µM*	-1%	-7
CC(C)(C)OC(=O)C(Br)CCBr (configuration not stated)	-1%	x	x	x	x
COC(=O)C1=C(c2ccc(-c3ccccc3)c(F)c2)C[C@@H]2CC[C@H]1N2C(=O)NCc1ccco1	-3%	-11%	-23%	-7%	-83*
SMILES	VDR inh	Vif-APOBEC3G blk	PLK1 PBD block	Vif-A3F inh	TSHR antagonist
COc1ccc2nc(/N=C/c3c(O)n(-c4cccc(Cl)c4)c(=O)[nH]c3=O)sc2c1	50µM*	u	-30%	u	-2
CCN(CCCl)Cc1ccccc1Br	8%	2%	u	9%	14
CCOC(=O)[C@]12Cc3cc(Cl)ccc3[C@H]1N(C(C)C)C(=O)c1ccccc12	x	x	9.5µM*	x	x
COC(=O)C1=C(c2ccc(-c3ccccc3)c(F)c2)C[C@@H]2CC[C@H]1N2C(=O)NC(C)C	4%	1%	-4%	3%	-93*
CC(C)(Cl)[N+](=O)[O-]	6%	2%	-8%	2%	8
CCOC(=O)c1c(-n2c(C)cc(C=C3C(=O)NC(=O)NC3=O)c2C)sc2c1CCCC2	-14%	1%	u	4%	3
CCN1C(=O)C(=Cc2ccc(C)s2)C(=O)N(CC)C1=S	u	-4%	0.53µM*	-12%	-5
O=c1[nH]c(=O)n(CC2CCCO2)c(O)c1/C=C1\C=Nc2ccccc21 (configuration not stated)	9%	1%	27µM*	0%	3
CN1CN=C(N[N+](=O)[O-])N(Cc2ccco2)C1	u	-3%	-3%	-1%	23
COc1cc(CC(=O)OCC2=C[C@H]3[C@@H]4C(C)(C)[C@]4(OC(C)=O)[C@H](OC(=O)Cc4ccccc4)[C@@H](C)[C@]3(O)[C@@H]3C=C(C)C(=O)[C@@]3(O)C2)ccc1O	-10%	x	x	x	x
COc1ccc(NC(=O)N2CC3(CCN(C(=O)Oc4ccccc4)CC3)C2)cc1	8%	x	x	x	x
Nc1ccc2ccc3cccc[n+]3c2c1	-13%	13%	0.67µM*	u	1
Cn1c(N)c(Sc2ccccc2[N+](=O)[O-])c(=O)n(C)c1=O	11%	-1%	-25%	u	-112*
C[C@H](NC(=O)[C@@H](N)Cc1ccc(O)cc1)C(=O)NCC(=O)N(C)[C@@H](Cc1ccccc1)C(=O)N[C@H](CO)CCS(C)=O (some centres not stated)	-1%	x	x	x	x
COP(=S)(OC)Oc1nc(Cl)c(Cl)cc1Cl	4.5µM*	x	x	x	x
Cn1c(O)c(C(=N)COc2ccccc2)c(=O)n(C)c1=O	18%	-1%	-5%	-5%	6
COC(=O)NC(=S)Nc1ccccc1NC(=S)NC(=O)OC	-16%	-3%	u	0%	x
CC(C)=CCCC1(C)C=Cc2c(O)c3c(c(CC=C(C)C)c2O1)OC12C(CC4CC1C(C)(C)OC2(C/C=C(/C)C(=O)O)C4O)C3=O (configuration not stated)	50µM*	x	x	x	x
CCCC[C@@H](C)[C@@H](OC(=O)C[C@@H](CC(=O)O)C(=O)O)[C@H](C[C@@H](C)C[C@H](O)CCCC[C@@H](O)C[C@H](O)[C@H](C)N)OC(=O)C[C@H](CC(=O)O)C(=O)O	12%	x	x	x	x
COc1ccc(-n2c(O)c(/C=C3\C=Nc4ccc(Br)cc43)c(=O)[nH]c2=O)cc1	u	1%	1.1µM*	u	-3
Cn1c(O)c(C=NCCc2c[nH]c3ccccc23)c(=O)n(C)c1=O	-21%	0%	-8%	-1%	-8
N[C@H](CCP(=O)(O)O)C(=O)O	-2%	x	x	x	x
N#CC(C#N)=NNc1ccc(OC(F)(F)F)cc1	0.89µM*	x	x	x	x
